# Screens from PubChem BioAssay.
# D2 ag-1 – agonists of human D2 dopamine receptor (beta-arrestin); AID 624465; activation, % (no concentration beside the values); DiscoveRx PathHunter D2 beta-arrestin, luminescence, 90 min; 100% = 57 uM dopamine signal; 360,000 tested, 0.084% active; in the data active = activation above about 40%; inconclusive = between about 15% and that limit
# Target sequence (P14416 whole entry, looked up): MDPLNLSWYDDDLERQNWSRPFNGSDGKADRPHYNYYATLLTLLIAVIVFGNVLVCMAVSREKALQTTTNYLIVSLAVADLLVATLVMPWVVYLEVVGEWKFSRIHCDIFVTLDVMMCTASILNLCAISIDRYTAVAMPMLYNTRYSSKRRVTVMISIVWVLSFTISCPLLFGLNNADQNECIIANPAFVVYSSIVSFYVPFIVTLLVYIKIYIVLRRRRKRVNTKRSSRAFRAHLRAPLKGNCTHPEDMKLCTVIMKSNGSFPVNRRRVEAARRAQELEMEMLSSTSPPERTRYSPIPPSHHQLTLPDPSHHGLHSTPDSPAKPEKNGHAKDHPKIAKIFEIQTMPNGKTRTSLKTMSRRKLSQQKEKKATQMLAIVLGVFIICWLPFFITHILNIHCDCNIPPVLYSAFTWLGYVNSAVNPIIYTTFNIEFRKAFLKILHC
#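 Agonist mode: compounds alone added to overnight-plated D2 PathHunter cells for 90 min at 37 C, with 57 uM final dopamine (EC100) defining full response. Beta-arrestin recruitment detected by chemiluminescent reagent, read after 1 h at ambient temperature.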
# D2 PAM-1 – D2 dopamine receptor (human) potentiation | AID 485347 | potentiation, % at 10 µM | P14416 | HEK293 T-REx D2, calcium flux, EC20 dopamine potentiation | 340,000 tested, 0.34% active;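 active = potentiation over 3 SD above the plate norm, cut at about 30% in these data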
#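 Using a no-wash calcium dye in inducible, force-coupled HEK293 Trex cells expressing D2, we tracked fluorescence each second for 180 s after compound, then for 180 s after EC20 dopamine to detect augmented signalling.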
# D2 PAM-2 – potentiates the human D2 dopamine receptor allosterically; P14416; DiscoveRx D2 beta-arrestin cells, luminescence, 90 min; 100% = 57 uM dopamine signal; potentiation, % (no concentration beside the values); 360,000 tested, 0.23% active; AID 624464; in the data active = potentiation above about 50%; inconclusive = mostly about 30% to 49%
#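 PathHunter D2 cells, attached overnight at 37 deg C, received compound in DMSO plus dopamine at EC20 (50 nM final) for 90 min at 37 deg C. Beta-arrestin recruitment was read as luminescence after 1 h with detection reagent at ambient temperature.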
# D2 antagonist – antagonists of human D2 dopamine receptor | P14416 | AID 485344 | inhibition, % at 10 µM | 340,000 tested, 2% active | HEK293 TREx D2 cells, calcium flux, dopamine EC80; in the data active = inhibition above about 30%; inactive = below that, where a call was filed
#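 Inhibition of EC80 dopamine-driven calcium flux, recorded kinetically, defines activity here; cells are a tetracycline-induced HEK293 T-REx line expressing force-coupled D2.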
# D2 ag-2 – agonists of human D2 dopamine receptor. P14416. HEK293 T-REx D2 cells, calcium flux agonist mode. activation, % at 2 µM. 340,000 tested, 0.53% active. AID 485358;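 active = activation over 3 SD above normal in the single-dose calcium agonist read, cut at about 30% in these data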
#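 Calcium-flux readout, 1 cycle/sec over 180 s following compound pin transfer, in inducible HEK293 Trex D2 cells (force-coupled); dopamine controls included. Positive calcium responses during this window marked compounds as potential agonists.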
# Hits are given with their value; – = inactive; ? = inconclusive; · = no result shown. Hits are enriched below; roughly 2.4% of the tested compounds scored in any of these assays.
SMILES,D2 ag-1,D2 PAM-1,D2 PAM-2,D2 antagonist,D2 ag-2
COc1cccc(-c2cc(C(F)(F)F)n3ncc(C(=O)OC(C)C)c3n2)c1,·,–,·,·,·
CN1/C(=C\C=C(/C#N)C(=O)Nc2ccc(Cl)cc2)C(C)(C)c2ccccc21,–,–,–,–,40
CCN(CC)C(=O)CN1C(=O)/C(=C/c2ccccc2)SC1=S,–,–,–,–,–
COc1ccc(C2CC(=O)Nc3c2c(=O)n(C)c2nc4ccccc4n32)cc1 (stereo unspecified),·,–,·,·,–
Cc1ccc2oc(C(Cl)(Cl)Cl)cc(=O)c2c1,–,–,76,–,–
O=C(NC1CCN(Cc2cccc([N+](=O)[O-])c2)CC1)c1ccccc1,–,–,–,74,–
CCCC(=O)N1c2nc(C(C)C)nn2C2(CCCCC2)[C@@H]2CCCC[C@@H]21,·,–,·,·,–
COc1ccccc1CNC(=O)CC(c1ccc(C)cc1)N1Cc2ccccc2C1=O (stereo unspecified),·,–,·,·,–
COc1ccc(CNCc2ccco2)cc1OCc1ccccc1,–,–,–,37.4,–
O=C(CCC(=O)N1CCOc2ccc(Cl)cc21)NCc1ccccc1,–,–,–,37,–
Cc1cc(C(C)(C)C)cc(C)c1CC1=NCCN1,–,–,–,50,–
CCOc1ccccc1C1CC(=O)Oc2c1c(=O)n(C)c1ccccc21 (stereo unspecified),·,–,·,·,–
CCN(Cc1ccccc1)C(=O)C(CC(C)C)NS(=O)(=O)c1ccc2c(c1)CCN2C(C)=O (stereo unspecified),·,–,·,·,–
CCOC(=O)CNC(=O)c1ccc2c(c1)OCCO2,–,–,–,–,–
CC1CCN(C(=O)CSc2nnc3ccc(-c4cccnc4)nn23)CC1,–,–,–,37.8,–
COc1ccc(N2CCN(S(=O)(=O)c3ccc4c(c3)C(C(C)C)C(=O)N4)CC2)cc1 (stereo unspecified),·,–,·,·,–
O=S(=O)(c1cccc(F)c1)N1CCC(Oc2ccc(-n3cnnn3)cc2)CC1,·,–,·,·,–
Cc1ccsc1C(=O)NNC(=O)c1csc(N2CCOCC2)n1,–,–,–,31.6,–
CCN(C(=O)CSc1nc2ccccc2n1Cc1ccc(F)cc1Cl)c1ccccc1,·,–,·,·,–
O=C(COC(=O)C1CCN(c2ccc(C(F)(F)F)cn2)CC1)Nc1ncc(Cl)cc1Cl,–,–,–,35,–
OC1CCCN(c2c3c(nc4cc(-c5cccc(F)c5)nn24)CCCC3)C1 (stereo unspecified),–,–,–,46.6,–
COc1ccc(OC)c(NC(=O)CCN2CCN(C)CC2)c1,–,–,–,–,–
CCc1ccccc1NC(=S)N(CCN1CCOCC1)C1CCN(C(C)=O)CC1,–,–,–,30.9,–
COc1ccccc1CNC(=O)N[C@@H](Cc1ccccc1)C(=O)O,–,–,–,37,–
COC(=O)c1c(NC(=O)CN2CCN(c3ccccc3)CC2)c2c(C)cccc2n1C,–,–,–,–,–
SMILES,D2 ag-1,D2 PAM-1,D2 PAM-2,D2 antagonist,D2 ag-2
CCN1CCCC1CNC(=O)c1[nH]c2ccc(OC)cc2c1C (stereo unspecified),–,–,–,40,·
CCOc1ccccc1NC(=O)CN1C(=O)COc2ccc(S(=O)(=O)N3CCOCC3)cc21,–,–,–,36,–
Cc1c(O)ccc(C(=O)CN2CCN(c3ccccc3F)CC2)c1O,–,–,–,–,–
CCN1CCC[C@H]1CNC(=O)c1cc(S(N)(=O)=O)ccc1OC,·,–,·,87,–
CN(C)CCCNS(=O)(=O)c1cc(Cl)ccc1Cl,–,–,–,38.2,–
Cc1ccc(C(=O)c2cn(Cc3ccccc3F)c3cc4c(cc3c2=O)OCO4)cc1,·,–,·,·,–
Cc1nc2ccc(NC(=O)c3ccc([N+](=O)[O-])cc3[N+](=O)[O-])cc2s1,?,–,52,–,–
Cc1ccc(/C(N)=N/OC(=O)c2cccs2)cc1,?,–,77,–,–
Cc1cc(Nc2ccccc2C)n2nc(Cc3ccc(Cl)cc3)nc2n1,·,–,·,·,–
COc1cccc(/C=N\NC(=O)c2cc(OCC(F)(F)F)ccc2OCC(F)(F)F)c1,–,31,–,–,–
COc1ccc(N2CCN(c3nc(Cl)nc(Nc4ccc(F)cc4)n3)CC2)cc1,–,–,–,–,–
Cc1cc(=O)nc2c3ccccc3n(C(C)C(=O)Nc3cc(F)ccc3F)n12 (stereo unspecified),–,·,–,·,·
O=C(NCc1nnc(SCC(=O)N2CCCC2)o1)c1c(F)cccc1F,–,–,–,32,–
O=C(NCc1cccnc1)c1ccc(-c2cccc(Cl)c2Cl)o1,–,–,–,59,–
N#Cc1c(F)cccc1N1CCOCC1,–,34.8,–,–,–
CC(C)(C)C1(c2ccccc2)NC(=O)N(CC(=O)N2CCOCC2)C1=O (stereo unspecified),–,–,–,43.8,–
O=C1[C@H]2[C@@H](c3ccc(F)cc3)N3C(=O)N(c4cccc(Br)c4)C(=O)[C@@]3(Cc3ccccc3)[C@H]2C(=O)N1C1CCCCC1,–,–,–,40.9,–
Cc1cc2n(n1)C(c1ccccc1)CC(c1ccc(Br)cc1)=N2 (stereo unspecified),–,–,–,52,–
c1ccc(-c2ncc(CN3CCN(c4ccccn4)CC3)[nH]2)cc1,–,–,–,88.7,–
CCC(=O)N(CCC1(C(C)C)CCOC(C)(C)C1)Cc1ccco1 (stereo unspecified),–,–,–,–,–
COc1cc(CNc2ccc(O)cc2)cc(Br)c1OCc1ccccc1F,?,–,77,–,–
O=C(NCCCN1CCC(Cc2ccccc2)CC1)c1ccc2nc(N3CCOCC3)sc2c1,–,–,–,48.0,–
COc1cccc(OC)c1OCCCNC1CCCC1,–,–,–,47.7,–
CCOc1ccccc1C(=O)NC(C)c1ccc2c(c1)OCO2 (stereo unspecified),–,–,–,40,–
Cc1cc(NC(=O)CCC(=O)N(C2CC2)C2(C(=O)NC3CCCC3)CCC(C)CC2)no1 (stereo unspecified),–,–,–,37.2,–
SMILES,D2 ag-1,D2 PAM-1,D2 PAM-2,D2 antagonist,D2 ag-2
Oc1ccc(/C=N/N2CCCCC2)c(O)c1O,–,·,–,·,·
COc1ccccc1Nc1nn2c(=O)c3ccc(C(=O)NCc4ccc(F)cc4)cc3nc2s1,·,–,·,·,–
COc1ccc(C(=O)Nc2ccc(C(=O)OCC(=O)c3cccc4ccccc34)cc2)cc1,–,–,–,76.4,–
O=C(N/N=C/c1ccccn1)C1CC1,–,–,–,31.9,–
COc1cccc(NC(=O)c2c(C(=O)Nc3ccccc3)sc3nc(C)cc(=O)n23)c1,·,–,·,·,–
CCc1ccc(S(=O)(=O)c2nnn3c2nc(Nc2cccc(C)c2C)c2sccc23)cc1,·,–,·,·,–
O=C(CN1CCN(Cc2ccccc2)CC1)NCc1ccc(Cl)cc1,–,–,–,–,–
O=C(Nc1cc(C(F)(F)F)ccc1N1CCOCC1)c1cncc(Br)c1,–,–,–,30.9,–
CCCCCCN(C(=O)CCCCCN1C(=O)NC(c2ccc(-c3ccccc3)cc2)C(C(=O)OCc2ccccc2)=C1C)C(C(=O)NCCCC)C1CCCCC1 (stereo unspecified),·,–,·,–,–
O=C(Nc1cccc(Cl)c1)Nc1c[nH]c(=O)[nH]c1=O,–,–,–,34.3,–
Cc1ccccc1NC(=O)c1ccc(CN2CCc3ccccc3C2)cc1,–,·,–,·,·
